G9a block – qHTS Assay for Inhibitors of Histone Lysine Methyltransferase G9a. Histone-lysine N-methyltransferase EHMT2 (Homo sapiens), Q96KQ7. G9a H3K9 monomethylation, AlphaScreen, 2 h. Potency, µM (doses to about 102 µM), inactives show top-dose activity, negative = inhibition, actives largely listed as inhibitors. 8.8% of 350,000 active. AID 504332, 2011; further: potency means the concentration at half of the fitted maximal effect; on the % scale 0 is the no-effect control and ±100 the full control effect; nearly all actives have a fitted effect of over 75% in size
Target sequence (Q96KQ7 913-1193 limits assumed): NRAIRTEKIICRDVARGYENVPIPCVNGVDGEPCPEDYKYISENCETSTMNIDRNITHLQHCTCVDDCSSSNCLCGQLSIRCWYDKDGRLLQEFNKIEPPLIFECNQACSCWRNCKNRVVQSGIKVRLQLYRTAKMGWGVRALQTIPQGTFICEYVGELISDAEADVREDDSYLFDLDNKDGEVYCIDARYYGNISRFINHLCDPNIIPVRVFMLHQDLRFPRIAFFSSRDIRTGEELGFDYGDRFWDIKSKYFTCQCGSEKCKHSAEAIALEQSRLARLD
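AlphaScreen read-out: biotin-H3K9 peptide (500 nM) methylation by 20 nM enzyme with 20 uM SAM, 2 h at room temperature after 15 min compound preincubation; anti-monomethyl H3K9 antibody plus donor/acceptor beads, 10 min dark.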
JMJD2E inh – qHTS Assay for Inhibitors of Human Jumonji Domain Containing 2E (JMJD2E); JMJD2E catalytic domain, FDH-coupled NADH fluorescence (FDH is formaldehyde dehydrogenase); AID 2147, 2009; Potency, µM (highest dose often 57.1 µM), for inactives: top-dose activity change, negative = inhibition, usual class: inhibitors; 1.6% of 230,000 active; Lysine-specific demethylase 4E (Homo sapiens), B2RXH2; active means well fitted inhibition curve with a large enough effect, not every such curve was filed as active; inconclusive means small, poorly fitted or top-dose-only effect, or another doubt; inactive means no such curve, though single readings can be large or run the other way;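 further: potency means the concentration at half of the fitted maximal effect; 0% = wells with enzyme and -100% = buffer wells without enzyme; nearly all actives have a fitted effect of over 50% in size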
Lamin A splicing – qHTS Assay for Modulators of Lamin A Splicing | HeLa LMNA splicing GFP/RFP minigene ratio, 48 h | AID 1487, 2009 | Potency, µM (titrated, usually from 46.1 µM), for the others: at the highest dose ratio change, negative = inhibition, hits mostly inhibitors | 0.01% of 200,000 active; active means well fitted inhibition curve with a large enough effect in the signal ratio, with a control signal flat, not every such curve was filed as active; inconclusive means small, poorly fitted or top-dose-only effect, or effect the other way, or a change in a side signal; the % refers to the signal ratio; further: potency means the concentration at half of the fitted maximal effect; on the % scale 0 is the no-effect control and ±100 the full control effect
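S3 HeLa stable clones carrying a lamin A-EGFP splicing minigene plus DsRed2 were seeded at 600 cells/well in Opti-MEM with 2% FBS, pin-dosed and incubated 48 h at 37°C. Acumen cytometry (488 nm) gave the GFP/RFP total-intensity ratio.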
Sfp PPTase inh – qHTS Assay for Inhibitors of Bacillus subtilis Sfp phosphopantetheinyl transferase (PPTase); 4'-phosphopantetheinyl transferase ffp (Bacillus subtilis), Q9F4F7; Biochemical Sfp PPTase activity, qHTS; Potency, µM, for the others: largest response in the series, negative = inhibition, actives largely listed as inhibitors; 3.5% of 310,000 active; AID 1490, 2009;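 further: the enzyme is Sfp with the accession as filed and its product quenches rhodamine fluorescence; potency means the concentration at half of the fitted maximal effect; 0% = enzyme reaction without inhibitor and -100% = no enzyme wells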
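Sfp 15 nM + cpd, 15 min RT; start w/ rhodamine-CoA 5 uM, BHQ-2-YbbR 12.5 uM (final); 50 mM Hepes pH 7.6, 10 mM MgCl2, 0.01% NP-40, 0.01% BSA; read 525/598 nm at 0 and 30 min.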
ALDH1A1 inh – qHTS Assay for Inhibitors of Aldehyde Dehydrogenase 1 (ALDH1A1). Aldehyde dehydrogenase 1A1 (Homo sapiens), P00352. Purified ALDH1A1, NADH fluorescence, propionaldehyde substrate. Potency, µM (titrated, usually from 75.3 µM), without a hit: top-dose activity, negative = inhibition, usual class: inhibitors. 7.3% of 220,000 active; active means well fitted inhibition curve with a large enough effect, not every such curve was filed as active; inconclusive means small, poorly fitted or top-dose-only effect, or another doubt; inactive means no such curve, though single readings can be large or run the other way;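 further: potency means the concentration at half of the fitted maximal effect; plate controls were no enzyme wells and a reference inhibitor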
miR-21 reporter – qHTS Assay for Modulators of miRNAs and/orActivators of miR-21 | HeLa miR-21 FLuc reporter, luciferase, 48 h | Potency, µM (titrated, usually from 38.3 µM), without a hit: at the highest dose activity change, positive = activation, actives largely listed as activators | 340,000 tested, under 10 active;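 further: % of control where 0% means no effect; miR-21 action dims this reporter so a rising signal means less miR-21 action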
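Compounds were titrated across several concentrations (up to approximately 40 uM) and incubated 48 hours with HeLa miR-21-FLuc reporter cells (miR-21 target sequence downstream of FLuc, endogenous miR-21). Readout was firefly luciferase luminescence after lytic detection reagent.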
* = called active by the depositor; ? = inconclusive; / = no result given; [ ] = remark or other dose. Shown are actives, neighbours in structure and some others; about 13% of the full set was active somewhere. Unless noted, the call rests on the fitted dose curve; in most records, active means well fitted curve in the direction sought with a large enough effect; inconclusive means small, poorly fitted or top-dose-only effect, or another doubt; inactive means no such curve, though single readings can be large; an effect the other way counts as inactive or inconclusive.

SMILES	G9a block	JMJD2E inh	Lamin A splicing	Sfp PPTase inh	ALDH1A1 inh	miR-21 reporter
O=C(O)C1CCCCC1C(=O)NCc1ccc2c(c1)OCO2 (stereo unspecified)	2%	4%	4%[46 µM]	10%	-2%	-1%
CCN(Cc1nc(-c2ccc(OC)cc2)oc1C)S(=O)(=O)c1ccc(C)cc1	?	/	?	/	/	14%
COc1cccc(Nc2nc(-c3ccccc3)nc3ccccc23)c1	-12%[2.33 µM]	/	/	21%	/	8%
COc1ccnc(N2CCN(c3ccc(Cl)cc3)CC2)c1C#N	-3%[2.33 µM]	?	?	-25%	13µM*	-23%
O=c1cc(-c2ccccc2Cl)oc2cc(O)cc(O)c12	45µM*	1%	?	-10%	?	-64%
Cc1ccccc1NC(=O)CCC(=O)N/N=C/c1ccncc1	7.1µM*	2%	7%	?	14%	1%
CCc1cc(C(=O)c2ccc(OC)cc2)c(NC(=O)CCC(=O)O)s1	-10%	1%	/	19%	6%	-12%
Cc1cc(C(=O)N/N=C/c2ccc(N(C)C)cc2)c2ccccc2n1	13%[59 µM]	1%	/	11%	35µM*	17%
O=c1cc(CN2CCc3ccccc32)c2ccc(O)cc2o1	45µM*	?	?	2%	?	4%
O=C(NCCC1=CCCCC1)C1CCN(S(=O)(=O)N2CCCC2)CC1	-11%	-5%	/	6%	?	-4%
CCOC(=O)/C=C(\C)Sc1cc(=O)oc2ccccc12	14%[59 µM]	-3%	?	0%	?	?
CN(C(=O)Cn1ncc2c1-c1ccccc1OC2)c1ccc(Br)cc1	-2%[59 µM]	/	/	/	/	2%
COc1ccc(C2C(C(=O)N3CCCC3)c3cc(OC)c(OC)cc3C(=O)N2C)cc1 (stereo unspecified)	18%[59 µM]	-14%	5%	10%	4%	-4%
COc1ccc(-c2[nH]ncc2CN2CCC(c3ccncc3)CC2)cc1F	-45%	2%	/	26%	/	-3%
CC(=O)c1cccc(NC(=O)CN2C(=O)c3cccnc3Sc3ccccc32)c1	-3%[59 µM]	/	-2%[46 µM]	/	/	-30%
CCCC12CN3CC(C)(CN(C1)C3c1ccc(OCc3ccccc3)cc1)C2=O (stereo unspecified)	-27%[59 µM]	/	/	/	/	7%
Cc1cc(C)c2c(=O)n(CC(=O)Nc3cccc(Cl)c3C)sc2n1	0.28µM*	?	/	2.5µM*	/	1%
NC(=O)c1ccc[n+](Cc2ccccc2)c1	71µM*	-1%	-2%	1%	1%	-4%
COc1ccc(CN2C[C@H](C)[C@@H](CC(=O)NCc3ccccc3)C2=O)cc1	50µM*	/	/	9%	/	-1%
CN(c1ncc(C(F)(F)F)cc1Cl)n1cc(C(=O)O)c2ccccc2c1=O	10%[59 µM]	-9%	-10%	12%	3%	-5%
CCN(CC)CCNC(C(=O)Nc1cc(C(F)(F)F)ccc1Cl)c1ccccc1 (stereo unspecified)	10µM*	-3%	-9%	1%	?	-10%

Screening results (PubChem)
